In PubChem BioAssay AID1259313 (Sanford-Burnham Center for Chemical Genomics, 2017):
Hit rate of the full screen: of about 340,000 compounds, about 8,500 (2.5%) were called active.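 Rule for the calls: active = melting temperature shift of at least 10% of the positive control shift, at one fixed dose; inactive = the rest.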 The entries come from a sample that favours actives as a whole.

system: Glutamate receptor ionotropic, NMDA 3A (GRIN3A) ligand-binding domain; test: NR3A LBD thermal stabilization by compounds – biophysical, differential scanning fluorimetry, uHTS, primary screen (AID 1259313); conditions: at 25 µM, hits give high values, 0% = protein alone, 100% = glycine-bound protein

Tm shift relative to glycine control, active:
CCOc1ccc(S(=O)(=O)N/N=C(\C)c2ccc(Cl)c(Cl)c2Cl)cc1 16.2%, Cc1ccc2nc(Nc3ccccc3)cc(C)c2c1 30.3%, Cc1ccc(O)c(/C=N/NC(=O)COc2ccc3c(C)cc(=O)oc3c2)c1 16.8%, CC(C)c1cc(N=O)cc(C(C)C)c1O 14%, O=C(/C=C/c1ccc2c(c1)OCCO2)c1ccc(O)cc1 13.4%, O=C(CSc1ccc(-c2ccc(-n3cccn3)cc2)nn1)Nc1ccc([N+](=O)[O-])cc1 21.1%, C/C(Cc1ccccc1)=N\NC(=O)CNC(=O)c1ccc2c(c1)OCCO2 12.5%, CCC(=O)N1CCc2cc(Br)c(S(=O)(=O)NCCN3CCCCC3CC)cc21 (stereo not drawn) 12.6%, Cc1cccc(NC(=O)NC(=S)NC(=O)c2ccccc2)c1 20.6%, COc1ccc(/C=C/C(=O)c2ccc(NS(=O)(=O)c3ccc(C)cc3)cc2)cc1O 24.6%, Cc1cc([N+](=O)[O-])ccc1NC(=O)c1ccc(NC(=O)C(C)C)cc1 13.6%, COC(=O)c1cn(CC(=O)NCc2cccs2)c2ccccc12 11.7%, Cc1c(C(=O)Nc2cccc(Cl)c2)cn2c(nc3ccccc32)c1C#N 24.6%, O=C(Cc1ccc(Cl)c(Cl)c1)Nc1ccc(SC(F)F)cc1 25.9%, N#CC1(Nc2ccc(-c3ccc(Cl)cc3)cc2)CCCC1 20.4%, Cc1ccc(Nc2nnc(SCC(=O)c3cc4ccccc4o3)s2)cc1C 11.5%, COc1ccc(C(=O)COC(=O)COc2ccc(C)c(C)c2)cc1 12%, Cc1c(-c2ccccc2)n[nH]c1C(=O)N=Nc1c(O)[nH]c2ccccc12 13.9%

Tm shift relative to glycine control, inactive:
C/C(CC(=O)NC(C)c1ccccc1)=N\NC(N)=S (stereo not drawn) -2.12%, COc1ccc(NC(=O)c2cc(-c3ccc(C)o3)nc3ccccc23)cc1 3.74%, COc1cc(Br)c(-c2sc(Nc3ccccc3)n[n+]2-c2ccccc2)cc1OC -12%, CC(C)(C)n1nc2c(c1NC(=O)c1ccc(S(=O)(=O)N3CCCC3)cc1)CS(=O)C2 (stereo not drawn) 0.18%, CCOc1ccc(Cn2nnc(C(=O)Nc3ccc(OC)cc3OC)c2N)cc1 2.21%, O=C(CN1CCc2ccccc2C1)Nc1cccc(S(=O)(=O)N2CCOCC2)c1 0.42%, CCCCn1c(N)c(N(CCOC)C(=O)c2cccc(OCc3ccccc3)c2)c(=O)[nH]c1=O 1.68%, CCN1C(=O)C(=O)N(CC(=O)Nc2cc(C)ccc2C)C1=O 1.68%, CCC(C)(C)NC(=O)/C=C/c1cc(OC)c(OC)c(S(=O)(=O)N2CCc3ccccc32)c1 0.08%, CC(=O)c1cccc(NC(=O)C2CCCN2S(=O)(=O)c2cccc3nsnc23)c1 (stereo not drawn) 1.52%, COc1ccc(S(=O)(=O)N2CCCCC2)cc1NC(=O)c1cc([N+](=O)[O-])ccc1N1CCOCC1 -1.87%, C[C@@H](Nc1nc(-c2ccccc2)nc2c1oc1ccccc12)C(=O)O 5.42%, CCCNC(=O)Nc1ccccc1C(=O)Nc1ccc(OC)cc1 0%, CC1=C(C(=O)OC(C)(C)C)C(c2ccc(Br)cc2)NC(=O)N1CCCC(=O)O (stereo not drawn) 0.08%, Cc1ccc(NC(=O)Cn2cnc3c(OCc4ccccc4)ncnc32)cc1C -1.41%, O=C(NCc1ccccc1)c1ccc(S(=O)(=O)Nc2cccc(C(F)(F)F)c2)cc1 8.53%, CCOc1ccc(-n2c(SCC(=O)NC3CCS(=O)(=O)C3)nnc2-c2cccnc2)cc1 (stereo not drawn) -1.01%, COc1ccc(-c2cc(C(=O)n3cnc4ccccc43)c3ccccc3n2)cc1 -1.16%, Cc1noc(C)c1S(=O)(=O)N(C)Cc1ccccc1 -2.24%, CC(C)(C)c1cc2cccnc2n1Cc1ccccc1 -1.7%, CC1(C)O[C@@H]2CC3C4C[C@H](F)C5=CC(=O)C=CC5(C)C4C(O)CC3(C)[C@]2(C(=O)CO)O1 (stereo partly drawn) -0.79%, O=C(O)CC/C(=N\NC(=O)c1ccc(F)cc1)c1ccc(Br)cc1 -1.55%, CN(C)c1ccc(/C=C/C(=O)c2ccc(O)cc2)cc1[N+](=O)[O-] 5.36%, Cc1nc2ccc(C(=O)N/N=C/c3ccc(O)cc3)cc2[nH]1 -4.58%, COc1ccc(F)c(-c2nc(CN3CCC(c4ccccc4)CC3)c(C)o2)c1 -0.88%, O=C(NCCNc1ccc([N+](=O)[O-])cc1Cl)c1ccccc1F -1.3%, CCOC(=O)c1ccccc1NC(=O)CSc1nc2c(sc(=S)n2CC)c(=O)[nH]1 2.58%, CCCC(C)n1[nH]c(=O)c2c(C)cc(C)nc21 (stereo not drawn) -2.91%, CC(=O)c1cc(-c2ccccc2)n(CC(=O)NC2CCCCC2)c1C 0.92%, CC(C)(CNC(=O)CNC(=O)C1CCCCC1)N1CCOCC1 -1.27%, CC(=O)C1=C(C)NC(C)=C(C(C)=O)C1c1cn(-c2ccccc2)nc1-c1cccs1 -4.58%, COc1ccc(CCNC(=O)CSCc2ccc(Br)cc2)cc1OC 0.53%, CC1=CC(=C(C#N)c2nc3ccccc3s2)C=C(C)N1c1ccc(F)cc1F -4.96%, Nn1c(SCc2ccccc2)nnc1C1CCCCC1 1.23%, COc1c(C)c2c(c(O)c1C/C=C(\C)CCC(=O)O)C(=O)OC2 0.8%, Cc1cccc(/C=N/NC(=O)CNc2cccc3ccccc23)n1 4.98%, COc1cc(C(=O)N2C(=O)c3cccc(N)c3C2=O)cc(OC)c1OC -1.08%, CC1=NN(C(C)C)C(=O)C1 -0.17%, O=C(CSc1ccc(C(F)(F)F)cc1[N+](=O)[O-])NCCOc1ccccc1 -6.06%, Cc1cc(C)c2c(c1)c(C)cc1nnc(SCC(=O)NCc3ccco3)n12 9.65%, CC1=C(C(=O)Nc2ccccc2)C(c2cccs2)C(C#N)=C(SCC#N)N1 (stereo not drawn) -11.3%, Cc1cccc(C(=O)Nc2ccccc2C(=O)NCc2cccnc2)c1 -0.85%, O=C(Nc1cccc(Cl)c1)c1cncn1-c1ccc(F)cc1 -0.7%, COc1cccc(/C=C/C(=O)Nc2ccc3c(c2)OCCO3)c1 2.64%, CSc1ncccc1C(=O)Nc1cccc(S(=O)(=O)N2CCOCC2)c1 2.41%, C[C@@H]1C(c2ccc(F)cc2)=NN(c2ccc(Br)cc2)[C@H]1C(=O)N1CCOC1=O 7.36%, O=S(=O)(NCc1ccc(Cl)cc1Cl)c1cccs1 1.65%, COc1ccc(S(=O)(=O)N2CCOCC2)cc1NC(=O)c1ccc(OCC(C)C)c(OC)c1 3.09%, Cc1ccc(Nc2nc(C)cc(C)c2C(N)=O)cc1 -2.09%, NS(=O)(=O)c1ccc(CCNC(=S)Nc2ccc(S(N)(=O)=O)cc2)cc1 0.88%, CCOC(=O)c1nnn(CC(=O)Nc2cccc(F)c2)c1C(=O)OCC -0.09%, COC(=O)Cn1cnc2scc(-c3ccc(C)c(C)c3)c2c1=O 0%, COc1cc(/C=N/O)cc(Br)c1OS(=O)(=O)c1ccc(C)cc1 -0.94%, Cc1ccc(-n2nc3c(=O)n(C(C)C(=O)NCc4ccc5c(c4)OCO5)nc(C)c3c2C)cc1 (stereo not drawn) 0%, Cc1cc(C)cc(NS(=O)(=O)Cc2ccccc2)c1 1.07%, O=C(NCCCn1ccnc1)/C(=C\c1ccccc1F)NC(=O)c1ccccc1 -0.09%, CCCC(C(=O)OCCN(CC)CC)(c1ccccc1)c1ccccc1 -1.26%, COC(=O)c1cc(Oc2ccc(S(=O)(=O)N3CCOCC3)cc2[N+](=O)[O-])cc(C(=O)OC)c1 0.08%, O=C(O)c1ccccc1/C=N/Nc1ccc(S(=O)(=O)Nc2ccc(Cl)cc2)cc1[N+](=O)[O-] 9.21%, COc1ccc(C(CNC(=O)c2cccnc2SC)N2CCOCC2)cc1 (stereo not drawn) -0.34%, COCCOC(=O)C1=C(C)N=c2s/c(=C\c3cccs3)c(=O)n2C1c1cccs1 (stereo not drawn) -1.71%, O=C(NCc1ccccc1)[C@H]1C[C@@H]1[C@H](NP(=O)(c1ccccc1)c1ccccc1)c1ccccc1 -1.54%, Cc1ccc(S(=O)(=O)N(C)c2ccc(OCC(=O)NC3=NCCS3)cc2)cc1 -0.31%, O=C(O)CC/C(=C\c1cc2c(cc1Br)OCO2)c1nc2ccccc2s1 -1.28%, CC(=O)N(CN1C(=O)C2C3C=CC(C3)C2C1=O)c1cccc(Cl)c1 (stereo not drawn) -2.44%, O=S(=O)(Nc1n[nH]c(C(F)(F)F)n1)c1ccccc1 -16.9%, CC(C)Nc1nnc(SCC(=O)c2c[nH]c3ccccc23)s1 -3.26%, O=C(c1cc2ccccc2o1)N1CCN(Cc2ccccc2)CC1 0.09%, O=C(Cc1c[nH]c2ccccc12)N/N=C/c1cccc(F)c1 -4.78%, Cc1cc(C)c2nc(NC(=O)C3CCCO3)sc2c1 (stereo not drawn) -0.2%, Cc1ccsc1C1C(C#N)=C(N)OC2=C1C(=O)CC(C)(C)C2 (stereo not drawn) -2.21%, CCC[C@@H]1C[C@@]1(CCC)[C@@H](NC(=O)c1ccccc1)c1ccc(C(=O)OC)cc1 -0.95%, CCOc1ccc(NC(=O)CCCCCN2C(=O)[C@@H]3Cc4ccccc4CN3C2=O)cc1 -0.91%, Cc1ccc2occ(/C=N/NC(=O)c3ccccc3C)c(=O)c2c1 -0.75%, C#CCOCCOCCOCCNc1nc(N2CCN(C(=O)Cn3cc(CCO)nn3)CC2)nc(N2CCN(C(=O)[C@H](CCCCN)n3cc(CCCC)nn3)CC2)n1 0.76%
